Laboratory results published in PubChem BioAssay AID743449 (Broad Institute, 2014).
In all, about 9,900 compounds went through this assay and about 90 (0.9%) were called active. Inconclusive results (about 2%) are left out.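 Rule for the calls: active = mean normalized replicate activity at least 50 and at least half of replicates each reaching 50; inconclusive = only one of the two criteria met; inactive = neither criterion met.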 The list comes from a sample in which actives are over-represented; it also holds similar structures and randomly drawn compounds.

Test: YAP1 pathway inhibitors via CTGF transcript, primary screen, DLD1 colon cancer cells, RT-qPCR, single point (AID 743449);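 note: 0% = neutral control wells and 100% = dasatinib control wells; higher means stronger suppression of CTGF expression like dasatinib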
Conditions: DLD1 CTGF mRNA qPCR, 24 h; at 12.5 µM; hits give high values

inhibition, inactive:
CCCNC(=O)N1[C@@H]2Cn3c(cccc3=O)[C@H]1[C@@H](C(=O)N1CCC(Cc3ccccc3)CC1)[C@@H]2CO -24.7%
O=C(c1cccc(F)c1)N1CCCCN2[C@H](C1)[C@H](c1ccc(C#CC3(O)CCCC3)cc1)[C@@H]2CO 24%
O=C1CCCCn2nncc2COC[C@H](Cc2ccccc2)N1 -21.7%
Cc1ccc(S(=O)(=O)Nc2ccc3c(c2)C(=O)N([C@@H](C)CO)C[C@@H](C)[C@H](CN(C)S(=O)(=O)c2cccs2)OCCCC[C@H](C)O3)cc1 -3.15%
O=C(c1cccc(F)c1)N1CCCCN2[C@H](CO)[C@H](c3ccc(C#CC4(O)CCCC4)cc3)[C@H]2C1 11.6%
CN1C(=O)c2cc(NC(=O)c3cccc(Cl)c3)ccc2OC[C@H]2O[C@@H](CC(=O)NC3CCCCC3)CC[C@H]21 19.3%
O=C(NC[C@H]1N[C@H](CO)[C@@H]1c1ccc(-c2cncnc2)cc1)C1CCCCC1 -7.65%
COc1cccc(S(=O)(=O)N[C@H]2CC[C@@H](CC(=O)NC3Cc4ccccc4C3)O[C@H]2CO)c1 0.76%
CCCNC(=O)N1C[C@@H]2[C@H](c3ccccc31)[C@@H](CO)N2Cc1cccc(OC)c1 -37.6%
COc1cccc(C(=O)Nc2ccc3c(c2)C(=O)N(C)[C@@H]2CC[C@H](CC(=O)N[C@@H](C)c4ccccc4)O[C@@H]2CO3)c1 -43.4%
CC(C)(C)S(=O)N1Cc2cc(C(=O)NCc3ccc4c(c3)OCO4)nc(-c3cccc(-c4cc5ccccc5o4)c3)c2[C@H]1CCO (some centres undefined) 20.7%
CC(C)NC(=O)N[C@H]1CC[C@H](CC(=O)NCCCN(C)C)O[C@@H]1CO 12%
C[C@@H]1CN([C@@H](C)CO)C(=O)c2ccccc2-c2ccccc2CO[C@@H]1CN(C)Cc1ccc(Oc2ccccc2)cc1 44.4%
C[C@@H]1CCCCO[C@@H](CN(C)Cc2ccc(C(=O)O)cc2)[C@H](C)CN([C@H](C)CO)C(=O)c2cc(N(C)C)ccc2O1 -3.21%
COc1ccccc1NC(=O)N1CCCCN2[C@H](CO)[C@@H](c3ccc(-c4cccc(C#N)c4)cc3)[C@H]2C1 -21.9%
CCS(=O)(=O)Nc1ccc2c(c1)C(=O)N(C)[C@H]1CC[C@@H](CC(=O)N3CCN(C)CC3)O[C@H]1CO2 15.7%
COc1ccccc1C#Cc1ccc([C@@H]2[C@H]3CN(C(=O)C4CCC4)CCCCN3[C@H]2CO)cc1 14.7%
COc1ccccc1NC(=O)N1CCCCN2[C@H](CO)[C@H](c3ccc(-c4cccc(C#N)c4)cc3)[C@H]2C1 19.1%
CNC[C@H]1OCc2ccccc2-c2ccccc2C(=O)N([C@H](C)CO)C[C@H]1C -6.87%
COc1cccc(NC(=O)C[C@@H]2CC[C@@H]3[C@H](COc4ccc(NS(=O)(=O)c5cccc(F)c5)cc4C(=O)N3C)O2)c1 -76.5%
CCCC(=O)Nc1ccc2c(c1)C(=O)N(C)[C@H]1CC[C@@H](CC(=O)N3CCCCC3)O[C@@H]1CO2 -2.53%
CCC(=O)N1CC2(C1)[C@H](c1ccc(-c3ccc(F)cc3)cc1)[C@H](CO)N2C(C)=O 5.26%
COc1ccc(-c2ccc([C@H]3[C@H](CO)N4C(=O)CN(Cc5ccccc5)C[C@@H]34)cc2)cc1 -9.55%
C[C@H](CO)N1C[C@H](C)[C@H](CN(C)C(=O)Nc2ccc3c(c2)OCO3)Oc2c(NC(=O)c3nc4ccccc4s3)cccc2C1=O 14.1%
COCC(=O)N1[C@H](CO)[C@H](c2ccc(C#Cc3ccccc3F)cc2)[C@@H]1C#N 5.53%
COc1ccc(NC(=O)N2CCCCN3[C@H](CO)[C@H](c4ccc(-c5ccccc5F)cc4)[C@H]3C2)cc1 -50.7%
COc1ccccc1C#Cc1ccc([C@@H]2[C@@H](C#N)N(C(=O)C3CCC3)[C@@H]2CO)cc1 21%
CCS(=O)(=O)Nc1ccc2c(c1)C(=O)N(C)C[C@H](OC)[C@H](C)CN(C(=O)c1ccc3c(c1)OCO3)[C@@H](C)CO2 -9.16%
CCc1nc(N2[C@@H](C#N)[C@@H](c3ccccc3-c3ccc(F)cc3)[C@@H]2CO)sc1C 10.1%
C[C@H](CO)N1C[C@H](C)[C@H](CN(C)C(=O)Nc2ccc(-c3cccs3)cc2)OCc2cnnn2CCCC1=O 13.8%
C[C@H]1CN([C@@H](C)CO)C(=O)c2ccccc2-c2ccccc2CO[C@@H]1CN(C)C(=O)[C@H](Cc1ccccc1)N(C)C -17.8%
CN1C(=O)c2cc(NC(=O)NCc3ccccc3)ccc2OC[C@@H]2O[C@@H](CC(=O)NCC3CCCCC3)CC[C@H]21 -20.9%
O=C(C[C@H]1CC[C@H]2NC[C@H](O)COC[C@@H]2O1)N1CCc2ccccc2C1 1.25%
C[C@H]1CN([C@@H](C)CO)C(=O)c2ccccc2-c2ccccc2CO[C@H]1CN(C)S(=O)(=O)c1cn(C)cn1 10.4%
Cc1ccc(S(=O)(=O)Nc2ccc3c(c2)CC(=O)N([C@H](C)CO)C[C@@H](C)[C@H](CN(C)S(=O)(=O)c2ccccc2)O3)cc1 -17.2%
C[C@H](CO)N1C[C@H](C)[C@H](CN(C)C(=O)c2cc(-c3ccccc3)on2)OCc2cnnn2CCCC1=O 29.3%
O=C(C1CCOCC1)N1CC[C@@H]2[C@@H](CO)Nc3ccc(-c4cccc(F)c4)cc3[C@@H]21 -12.5%
COc1cccc(NC(=O)C[C@@H]2CC[C@@H]3[C@@H](COc4ccc(NC(=O)C5CC5)cc4C(=O)N3C)O2)c1 -24.6%
C[C@@H]1CN([C@H](C)CO)C(=O)Cc2cc(N(C)C)ccc2O[C@H]1CN(C)Cc1ccc(-c2ccccc2)cc1 -24.6%
O=C(C1CCOCC1)N1C[C@H]2[C@@H](c3ccccc31)[C@H](CO)N2C(=O)Cc1ccccn1 -3.22%
C[C@H](CO)N1C[C@H](C)[C@@H](CN(C)Cc2cccc(C(F)(F)F)c2)OCc2cnnn2CCCC1=O -35.1%
C[C@@H]1CCCCO[C@H](CN(C)Cc2ccc(C(=O)O)cc2)[C@@H](C)CN([C@@H](C)CO)C(=O)c2cc(N(C)C)ccc2O1 -1.12%
C[C@H]1CC=CC[C@H](c2ccc(F)cc2)NC(=O)[C@@H](Cc2ccccc2)N(C)C(=O)c2ccccc2O1 (mixture of isomers) -32.9%
O=C1C[C@H](c2ccccc2)C(=O)N[C@H](c2ccccc2)C/C=C\C[C@H](c2ccccc2)N1 -5.88%
C[C@@H]1CN([C@H](C)CO)C(=O)c2ccccc2-c2ccccc2CO[C@H]1CN(C)C(=O)[C@@H]1CCCN1C 3.47%
COc1ccc(NC(=O)N2CCCCN3[C@H](C2)[C@@H](c2ccc(-c4ccccc4F)cc2)[C@@H]3CO)cc1 -27.6%
NCC[C@@H]1CC[C@@H](NC(=O)NC2CCCCC2)[C@@H](CO)O1 5.69%
COc1ccc(C(=O)N2C[C@H]3[C@@H](c4ccccc42)[C@@H](CO)N3Cc2ccccc2Cl)cc1 -11.9%
CC(C)(C)[S@@](=O)N1Cc2cc(C(=O)NCc3ccccn3)nc(-c3cccc(-c4ccccc4F)c3)c2[C@H]1CCO -29.9%

inhibition, active:
C/C=C/c1cccc(-c2nc(C(=O)Nc3nccs3)cc3c2[C@@H](CCO)N(C(=O)NC(C)C)C3)c1 59.6%
O=S(=O)(c1ccccc1)N1CCCCN2[C@H](C1)[C@@H](c1ccc(C#CC3CCCC3)cc1)[C@@H]2CO 50.5%
C[C@@H]1CN([C@H](C)CO)C(=O)c2cccc(NC(=O)c3nc4ccccc4s3)c2O[C@H]1CN(C)C(=O)Nc1ccc2c(c1)OCO2 73%
CO[C@H]1CN(C)C(=O)c2cc(NC(=O)Nc3ccccc3F)ccc2OC[C@H](C)N(CCC(F)(F)F)C[C@@H]1C 65.1%
C[C@@H]1CC=CC[C@H](c2ccc(F)cc2)NC(=O)[C@@H](Cc2ccccc2)N(C)C(=O)c2ccccc2O1 (mixture of isomers) 60.2%
O=C(c1cccc(F)c1)N1CCCCN2[C@H](CO)[C@H](c3ccc(C#CC4(O)CCCC4)cc3)[C@@H]2C1 58.8%
C[C@H](CO)N1C[C@H](C)[C@H](CN(C)Cc2ccc(Oc3ccccc3)cc2)OCc2ccccc2-c2ccccc2C1=O 59%
CCC(=O)N1Cc2cc(C(=O)NCc3cccc(F)c3)nc(-c3cccc(C4=CCCC4)c3)c2[C@H]1CCO 50.2%
COc1ccc([C@H]2C/C=C\C[C@@H](c3ccc4c(c3)OCO4)NC(=O)[C@@H](c3ccccc3)CC(=O)N2)c(OC)c1 58.4%
C[C@H]1CC=CC[C@@H](c2ccc(F)cc2)NC(=O)[C@H](Cc2ccccc2)N(C)C(=O)c2ccccc2O1 (mixture of isomers) 64%
O=C([C@H]1[C@H](CO)[C@H]2Cn3c(ccc(-c4ccc(F)cc4)c3=O)[C@H]2N1Cc1cocn1)N1CCCCC1 53.6%
Cc1ccc(S(=O)(=O)N2CC[C@@H]3[C@H]2c2cc(-c4cccc(C(=O)N(C)C)c4)ccc2N[C@@H]3CO)cc1 68.4%
